Assay outcomes deposited in PubChem BioAssay by National Center for Advancing Translational Sciences (NCATS).
SARS PLP yeast: blocks SARS-CoV papain-like protease in a yeast assay | S. cerevisiae expressing SARS-CoV PLpro, growth rescue | 0.19% of 330,000 active | Potency, µM (highest dose often 32.9 µM), hits mostly activators | AID 485353; calls by dose curve; also: nearly all actives have a fitted effect of over 55% in size
CHX counter: counter-screen for Shiga toxin inhibitors: cycloheximide protein synthesis inhibition; cell reporter, cycloheximide protein synthesis inhibition counterscreen; max response, %; 12% of 300,000 active; in the data active = max response mostly above about 13%, no sharp cut-off; inactive = mostly below about 14%; also: read at 38.3 µM for the half of the compounds with a filed dose
AmpC inh detg: inhibitors of E. coli AmpC beta-lactamase with detergent. P00811. AmpC hydrolysis of nitrocefin, absorbance 480 nm, 0.01% Triton. Potency, µM (doses to about 114 µM), hits mostly inhibitors. 0.041% of 370,000 active. AID 485294; also: nearly all actives have a fitted effect of over 25% in size
Target sequence (P00811 whole entry, looked up): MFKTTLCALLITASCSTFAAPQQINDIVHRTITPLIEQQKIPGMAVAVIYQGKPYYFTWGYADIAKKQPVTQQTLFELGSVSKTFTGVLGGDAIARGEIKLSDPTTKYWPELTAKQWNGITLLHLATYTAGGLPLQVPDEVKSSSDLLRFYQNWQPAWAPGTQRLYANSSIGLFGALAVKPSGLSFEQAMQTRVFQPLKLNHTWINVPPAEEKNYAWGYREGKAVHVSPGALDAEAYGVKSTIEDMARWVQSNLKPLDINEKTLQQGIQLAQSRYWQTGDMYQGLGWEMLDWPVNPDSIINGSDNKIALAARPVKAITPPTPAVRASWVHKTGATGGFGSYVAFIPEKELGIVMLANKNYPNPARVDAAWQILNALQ
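AmpC (5.3 nM in the dispensed reagent) in 20 mM phosphate pH 7.0 with 0.01% (detergent screen) or 0.0001% Triton X-100 was preincubated with compounds for 15 min at room temperature. Nitrocefin was then added from an 800 uM solution, and hydrolysis was followed at 480 nm.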
Shiga toxin inh: inhibitors of Shiga toxin in Vero cells; Vero cells, Shiga toxin protein synthesis inhibition reporter; inhibition, % at 38.7 µM; 9.2% of 290,000 active; in the data active = inhibition mostly above about 28%, no sharp cut-off; inactive = mostly below about 43%
AmpC no deterg: inhibitors of E. coli AmpC beta-lactamase without detergent; P00811; AmpC nitrocefin hydrolysis, absorbance 480 nm, 0.0001% Triton; Potency, µM (top dose mostly 57.1 µM), hits mostly inhibitors; 0.52% of 330,000 active; AID 485341; also: nearly all actives have a fitted effect of over 20% in size
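20 mM phosphate pH 7.0 + 0.01% (detergent screen) or 0.0001% Triton X-100; 5.3 nM AmpC reagent; cpd preinc 15 min RT; nitrocefin (800 uM stock) to start; A480 q20 s × 4 min; Activity was normalised to no-enzyme and no-compound control wells.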
AMA1 RON2 block: AMA1-RON2 (P. falciparum) interaction inhibition; AlphaScreen AMA1-biotinylated RON2 peptide binding; Potency, µM (series often up to 58.2 µM), usual class: inhibitors; 0.2% of 360,000 active; also: nearly all actives have a fitted effect of over 45% in size
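AMA1 (3D7) with his tag at 25 nM final met compounds first, then biotinylated RON2 peptide at 25 nM; detection used donor plus acceptor beads, 10 µg/mL apiece, read by AlphaScreen after 30 min at room temperature.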
Of the large screens only hits and unclear results are named; the others gave an inactive call. Many of the other results were omitted from the sample, so hits are more common in it than they were. Unless noted, calls follow the shape of the dose curve; as a rule, active = well fitted curve in the direction sought with a large enough effect; inconclusive = small, poorly fitted or top-dose-only effect, or another doubt; inactive = no such curve, though single readings can be large; an effect the other way counts as inactive or inconclusive.

Cc1ccccc1C(=O)NC1CCN(CC(=O)Nc2ccccc2)CC1	none
COc1cccc(-c2noc(C3CCCN(C(=O)c4cccc(F)c4)C3)n2)c1 (centres undefined)	CHX counter 35, Shiga toxin inh 45
Cc1ccc(C(=O)N/N=C/c2ccc(-c3cccc(Cl)c3)o2)cn1	none
O=C1CCCC2=C1C(c1cccc(O)c1)c1c(ccc3ncccc13)N2 (centres undefined)	none
CC(=O)N1CC(C)Sc2ccc(S(=O)(=O)NCCc3ccccc3)cc21 (centres undefined)	CHX counter 32, Shiga toxin inh 56
COc1cc(C=O)ccc1OCc1ccccc1Br	CHX counter 60.8, AmpC inh detg inconclusive, Shiga toxin inh 73.7
O=C(NCCO)Nc1ccc(Cl)cc1	none
COc1ccc(-c2nsc3c(N4CCCC4)ncnc23)cc1	CHX counter 49, Shiga toxin inh 118
CC(C)c1ccc(/C=C/C(=O)Nc2nn[nH]n2)cc1	CHX counter 13 (no result: AMA1 RON2 block)
COc1ccccc1Nc1nc(-c2ccccc2)c(CC(=O)O)s1	none (no result: SARS PLP yeast, CHX counter, Shiga toxin inh, AmpC no deterg, AMA1 RON2 block)
CCCCOC(=O)c1ccc(NC(=S)NC(=O)c2c(Br)c(C)nn2C)cc1	none
CCOC(=O)COn1c(=O)c(-c2cc3ccccc3o2)[n+]([O-])c2ccccc21	CHX counter 72, Shiga toxin inh 172
Oc1c(Br)cc(C=Nc2ccc3nc(-c4ccccc4)[nH]c3c2)c(O)c1Br	CHX counter 52, Shiga toxin inh 75
CCOc1ccc(OCCSc2nc(C)cc(=O)[nH]2)cc1	CHX counter 29.8, AmpC inh detg inconclusive, Shiga toxin inh 124.2
CCOC(=O)/C=C/C(=O)OCC(=O)Nc1ccc(Cl)cn1	none
Cc1c(C(=O)N2CCOCC2)sc2nc(-c3ccccc3)cn12	CHX counter 21, Shiga toxin inh 43
Nc1cc(N)nc(SCC(=O)Nc2ccc3c(c2)OCCCO3)n1	CHX counter 23
COc1ccccc1-n1c(O)c(/C=N/N2CCCCC2)c(=O)n(-c2ccccc2OC)c1=S	Shiga toxin inh 33.2
N#C/C(=C\c1ccc([N+](=O)[O-])cc1)c1nc(C2CC2)cs1	CHX counter 21
Cc1ccc(-n2ncc3c(N(C)C)ncnc32)cc1Cl	none (no result: SARS PLP yeast, CHX counter, Shiga toxin inh, AmpC no deterg, AMA1 RON2 block)
O=C(CN1C(=O)C2CC=CCC2C1=O)NCc1cccs1 (centres undefined)	none
Cc1c(C#N)c(O)n(CCO)c(=O)c1N=Nc1ccccc1	none
COc1ccccc1/C=C/C(=O)NCc1ccccn1	none
Cc1cc(-n2c(C)cc(C(=O)CSc3nnc4sc5ccccc5n34)c2C)no1	CHX counter 24, AmpC inh detg inconclusive, Shiga toxin inh 87
COc1ccc(OC)c(N2Cc3cc(C)c(C)cc3C2)c1	SARS PLP yeast inconclusive, CHX counter 14
Cc1cccc(C(=O)Nc2ccc(C(=O)/C=C/c3cccnc3)cc2)c1	CHX counter 24
CCc1c(C(=O)OCc2ccccc2)[nH]c(C)c1C	CHX counter 43, Shiga toxin inh 67, AMA1 RON2 block inconclusive
Cc1nnc(C)n1/N=C/c1cccnc1	none
COc1ccc(-c2ccc(SCC(=O)N3CCOCC3)nn2)cc1	none
c1csc(Cc2nc3ccccc3[nH]2)c1	CHX counter 24
COc1ccccc1NC(=O)c1ccccc1C(=O)Nc1ccccc1OC	AmpC inh detg inconclusive
CCC(=O)c1c(NCCc2ccccc2)cc(C)oc1=O	AmpC inh detg inconclusive
COc1ccc2cc(C(=O)C3CCCN(C(=O)CCc4cnn(C)c4)C3)ccc2c1 (centres undefined)	CHX counter 27, Shiga toxin inh 43
COc1ccc(NC(=O)C2Cc3c(-c4ccc(NC(C)=O)cc4)ccnc3O2)cn1 (centres undefined)	none (no result: SARS PLP yeast, CHX counter, AmpC inh detg, Shiga toxin inh, AmpC no deterg)
O=C(Nc1cccc([N+](=O)[O-])c1)c1cccc(C(=O)Nc2cccc([N+](=O)[O-])c2)c1	none
O=C(c1ccccc1)c1ccc2nc(Nc3ccccc3Cl)c3nncn3c2c1	none (no result: SARS PLP yeast, CHX counter, Shiga toxin inh, AmpC no deterg, AMA1 RON2 block)
CCN(C(=O)COc1ccc2ccc(=O)oc2c1)C1CCCCC1	none (no result: CHX counter, AmpC inh detg, Shiga toxin inh)
CN(C)C(=O)N1CCN(C(=O)N2CCOCC2)CC1	AmpC inh detg inconclusive
